Assay results as given in PubChem BioAssay (Tox21).
Several values for one entry are separate records, joined by “and”; a condition that tells them apart may be missing. Equal entries are not always repeated. Inconclusive results are not listed. Where a call stands in place of a potency, no number is given. The source holds several records for some structures; these can differ, active in one and inactive in another. Activity calls are given as the source filed them. Unless noted, the call rests on the fitted dose curve; in most records, active means well fitted curve in the direction sought with a large enough effect in the repeat runs; inconclusive means weak or mixed curves; inactive means no such curve, though single readings can be large; an effect the other way counts as inactive or inconclusive.

Experiments:
[1] = qHTS assay to identify small molecule antagonists of the estrogen receptor alpha (ER-alpha) signaling pathway using the BG1 cell line in the presence of 0.1 nM 17-beta-estradiol - cell viability counter screen (AID 1259241); further: nearly all actives have a fitted effect of over 40% in size; further: potency means the concentration at half of the fitted maximal effect
Summary of the method: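 Following 5 days in phenol red-free medium with charcoal-stripped serum, VM7Luc4E2 cells received test compounds alongside 0.1 nM 17beta-estradiol (final) at 37C for 22 hr. Live cells were then quantified via protease-substrate fluorescence.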

[2] = qHTS assay to identify small molecule antagonists of the androgen receptor (AR) signaling pathway using the MDA cell line in the presence of 0.5 nM R1881 - cell viability counter screen (AID 1259242); further: nearly all actives have a fitted effect of over 45% in size; further: potency means the concentration at half of the fitted maximal effect
Summary of the method: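 MDA-kb2 cells (human breast carcinoma, stably carrying MMTV-luciferase reporter) were exposed to compounds with 0.5 nM R1881 (final) for 16 hr at 37C, 0% CO2; viability then read as live-cell protease fluorescence (CellTiter-Fluor, 30 min) in the same wells.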

[3] = target: Androgen receptor (Homo sapiens) (UniProt P10275); test: qHTS assay to identify small molecule antagonists of the androgen receptor (AR) signaling pathway using the MDA cell line in the presence of 0.5 nM R1881 (AID 1259243); further: nearly all actives have a fitted effect of over 50% in size; further: potency means the concentration at half of the fitted maximal effect
Summary of the method: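 MDA-kb2 human breast carcinoma cells carrying an MMTV-luciferase reporter (AR- and GR-responsive) were plated, rested 5 hr at 37C, dosed with compounds, then stimulated with 0.5 nM R1881 (final) for 16 hr; luminescence was read after ONE-Glo.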

[4] = target: Estrogen receptor (Homo sapiens) (UniProt P03372); test: qHTS assay to identify small molecule antagonists of the estrogen receptor alpha (ER-alpha) signaling pathway using the BG1 cell line in the presence of 0.1 nM 17-beta-estradiol (AID 1259244); further: nearly all actives have a fitted effect of over 50% in size; further: potency means the concentration at half of the fitted maximal effect
Summary of the method: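 VM7Luc4E2 cells (endogenous full-length ER-alpha, stable 4xERE-luciferase) were grown 5 days in phenol red-free medium with charcoal-stripped FBS, then exposed 22 h at 37C to compounds plus 0.1 nM (final) 17beta-estradiol; ONE-Glo luminescence read-out.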

[5] = qHTS assay to identify small molecule phospholipidosis (PLD) inducers (AID 1259344; active means well fitted curve in the direction sought with a large enough effect; an effect the other way counts as inactive or inconclusive)
Summary of the method: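 HepG2 cells, 900/well, treated with compound plus LipidTOX Red for 24 h at 37 C; amiodarone positive and DMSO negative controls. Fixed with paraformaldehyde/Hoechst, then high-content imaging scored LipidTOX pit count and integrated intensity per well and per cell.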

[6] = qHTS assay to identify small molecule HDAC inhibitors (AID 1259364); further: top concentration of the series differs between compounds; nearly all actives have a fitted effect of over 45% in size
Summary of the method: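 Wild-type HCT-116 cells were plated overnight, exposed to compounds for 2 h at 37 °C, then given HDAC-Glo class I/II luminogenic reagent for 30 min at room temperature before luminescence was read.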

[7] = qHTS assay to identify small molecule agonists of the sonic hedgehog signaling (Shh) pathway - cell viability counter screen (AID 1259366); further: nearly all actives have a fitted effect of over 50% in size; further: potency means the concentration at half of the fitted maximal effect
Summary of the method: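 Compounds in DMSO were pin-transferred onto 3T3 Gli1-Luc cells that had settled 4hr; plates then stood 24hr at 37C and 5% CO2. One hour before the end, CellTiter-Fluor was added and fluorescence recorded.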

[8] = qHTS assay to identify small molecule antagonists of the sonic hedgehog signaling (Shh) pathway - cell viability counter screen (AID 1259367); further: nearly all actives have a fitted effect of over 55% in size; further: potency means the concentration at half of the fitted maximal effect
Summary of the method: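 NIH/3T3-derived Gli1-Luc reporter cells, 2,000/well, plated 4 hr before compound addition, then stimulated with conditioned medium for 24 hr at 37C. Viability measured in the same wells by CellTiter-Fluor fluorescence, reagent added at 23 hr for 1 hr.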

[9] = qHTS assay to identify small molecule agonists of the sonic hedgehog signaling (Shh) pathway (AID 1259368; calls by dose curve; further: series mostly up to about 92 µM; nearly all actives have a fitted effect of over 15% in size)
Summary of the method: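 NIH/3T3-derived 3T3Gli1-Luc cells carrying a stably integrated Gli1 response element–firefly luciferase reporter were plated, left 4 hr at 37 C, then given compounds in DMSO for 24 hr. Luminescence was read 30 min after adding luciferase reagent.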

[10] = qHTS assay to identify small molecule HDAC inhibitors - cell viability counter screen (AID 1259365); further: series mostly up to about 92 µM; nearly all actives have a fitted effect of over 50% in size
Summary of the method: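 HCT-116 wild-type, overnight attachment; 2hr drug exposure, 37C; CellTiter-Glo luminescent ATP readout after 30min RT.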

Chain of Androgen receptor (Homo sapiens) (P10275 whole entry, looked up): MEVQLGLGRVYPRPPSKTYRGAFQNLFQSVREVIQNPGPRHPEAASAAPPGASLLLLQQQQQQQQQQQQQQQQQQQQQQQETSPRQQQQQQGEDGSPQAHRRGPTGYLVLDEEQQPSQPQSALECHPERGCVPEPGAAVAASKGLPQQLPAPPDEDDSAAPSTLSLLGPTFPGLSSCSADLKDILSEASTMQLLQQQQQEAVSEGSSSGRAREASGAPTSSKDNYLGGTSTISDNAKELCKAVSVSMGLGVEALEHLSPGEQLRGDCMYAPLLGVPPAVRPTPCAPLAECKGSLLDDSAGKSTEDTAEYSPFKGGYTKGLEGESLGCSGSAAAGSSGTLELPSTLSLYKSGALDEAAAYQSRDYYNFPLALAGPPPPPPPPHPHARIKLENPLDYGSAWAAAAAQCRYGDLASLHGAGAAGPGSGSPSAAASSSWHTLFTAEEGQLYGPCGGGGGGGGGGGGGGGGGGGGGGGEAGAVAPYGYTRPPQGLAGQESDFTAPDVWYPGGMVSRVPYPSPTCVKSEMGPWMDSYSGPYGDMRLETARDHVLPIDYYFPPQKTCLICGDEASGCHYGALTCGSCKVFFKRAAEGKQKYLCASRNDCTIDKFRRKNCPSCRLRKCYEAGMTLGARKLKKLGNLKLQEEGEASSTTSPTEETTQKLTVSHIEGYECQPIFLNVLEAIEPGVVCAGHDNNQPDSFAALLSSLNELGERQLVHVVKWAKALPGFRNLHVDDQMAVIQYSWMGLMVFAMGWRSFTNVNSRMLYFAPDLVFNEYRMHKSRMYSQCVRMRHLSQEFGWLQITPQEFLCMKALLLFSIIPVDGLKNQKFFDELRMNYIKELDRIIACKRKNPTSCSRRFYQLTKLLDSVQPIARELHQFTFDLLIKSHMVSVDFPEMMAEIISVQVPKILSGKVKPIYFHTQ
Chain of Estrogen receptor (Homo sapiens) (P03372 whole entry, looked up): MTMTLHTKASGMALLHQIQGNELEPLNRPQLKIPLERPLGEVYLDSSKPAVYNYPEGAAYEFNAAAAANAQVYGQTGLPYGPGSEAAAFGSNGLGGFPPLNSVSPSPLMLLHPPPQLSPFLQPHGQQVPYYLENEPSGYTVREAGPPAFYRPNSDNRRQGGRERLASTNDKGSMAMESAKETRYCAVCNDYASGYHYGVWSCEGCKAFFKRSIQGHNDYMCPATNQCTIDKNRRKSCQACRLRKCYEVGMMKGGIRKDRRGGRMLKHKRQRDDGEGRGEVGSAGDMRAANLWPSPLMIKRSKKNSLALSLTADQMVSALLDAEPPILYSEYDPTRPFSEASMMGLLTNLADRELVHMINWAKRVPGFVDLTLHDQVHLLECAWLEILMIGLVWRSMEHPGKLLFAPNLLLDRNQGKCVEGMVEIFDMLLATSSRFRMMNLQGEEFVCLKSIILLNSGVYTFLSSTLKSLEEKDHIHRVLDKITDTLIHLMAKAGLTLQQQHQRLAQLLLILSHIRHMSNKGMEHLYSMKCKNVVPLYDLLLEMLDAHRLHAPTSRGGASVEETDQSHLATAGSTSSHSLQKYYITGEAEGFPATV

SMILES | Potency [1] | Potency [2] | Potency [3] | Potency [4] | Potency [5] | Potency [6] | Potency [7] | Potency [8] | Potency [9] | Potency [10] | PLD induction [5]
Nc1nc(=S)c2[nH]cnc2[nH]1 | inactive | inactive | inactive | inactive | inactive | inactive | inactive | inactive | inactive |  | 
NCCO | inactive | inactive |  | inactive | inactive | inactive | inactive | inactive and 43.3 µM (active) | inactive | inactive | 
COC(=O)c1cccc(C(=O)OC)c1 | inactive | inactive | inactive | inactive |  | inactive | inactive | inactive | inactive | inactive | 
CCC(C)(Oc1ccc(C2(c3ccc(OC(C)(CC)C(=O)O)cc3)CCCCC2)cc1)C(=O)O (centres undefined) | inactive | inactive | inactive | inactive | inactive | inactive | inactive | inactive | inactive | inactive | 
CCCC(=O)c1ccccc1 | inactive | inactive | inactive |  |  | inactive | inactive | inactive | inactive | inactive | 
Cc1ccc(S(=O)(=O)Oc2ccc(N=Nc3ccc(-c4ccc(N=Nc5c(O)ccc6cc(S(=O)(=O)O)cc(S(=O)(=O)O)c56)c(C)c4)cc3C)cc2)cc1 | 21.8 µM (active) and 14.1 µM (active) | 27.4 µM (active) and 17.8 µM (active) | 17.3 µM (active) and 20 µM (active) |  |  | inactive | 24.4 µM (active) and 15.9 µM (active) | 24.4 µM (active) and 20 µM (active) | inactive |  | 
O=C1NCC2(CCN(CCc3ccccc3)CC2)O1 | inactive | inactive |  | inactive | inactive | inactive | inactive | inactive | inactive | inactive | 
CCC(C)(C)C(=O)O[C@H]1C[C@@H](C)C=C2C=C[C@H](C)[C@H](CC[C@@H]3C[C@@H](O)CC(=O)O3)[C@H]21 | inactive | inactive |  | inactive | inactive | inactive | inactive | inactive | inactive | inactive | 
NC(N)=Nc1nc(CSCC/C(N)=N/S(N)(=O)=O)cs1 | inactive | inactive |  | inactive | inactive | inactive | inactive | inactive | inactive | inactive | 
CC1COC(=O)O1 (centres undefined) | inactive | inactive | inactive | inactive |  | inactive | inactive | inactive | inactive | inactive | 
COc1ccc(Cc2cnc(N)nc2N)cc1OC | inactive | inactive | inactive | inactive | inactive | inactive | inactive | inactive | inactive | inactive | 
CCN1CCCC1CNC(=O)c1cc(S(=O)(=O)CC)c(N)cc1OC (centres undefined) | inactive | inactive |  | inactive |  | inactive | inactive | inactive | inactive | inactive | -3.27% [at 7.66 µM] (inactive)
Cc1c(O)cccc1C(=O)N[C@@H](CSc1ccccc1)[C@H](O)CN1C[C@H]2CCCC[C@H]2C[C@H]1C(=O)NC(C)(C)C | 8.41 µM (active) and 15 µM (active) | 59.5 µM (active) and 26.6 µM (active) | 18.8 µM (active) |  | inactive | inactive | 1.5 µM (active) and 1.88 µM (active) | 2.37 µM (active) and 3.76 µM (active) | inactive |  | 
CCOc1ccc2c(c1)C(C)=CC(C)(C)N2 | inactive | inactive |  | inactive | inactive | inactive | inactive | inactive | inactive | inactive | 
Cc1scc2c1N(C(=O)CN1CCN(C)CC1)c1ccccc1NC2=O | inactive | inactive |  | inactive | inactive | inactive | inactive | inactive | inactive | inactive | 
Cc1ccc(-c2cc(C(F)(F)F)nn2-c2ccc(S(N)(=O)=O)cc2)cc1 | inactive | inactive | 54.3 µM (active) and 68.6 µM (active) | inactive | inactive | inactive | 60.9 µM (active) and 61.1 µM (active) and inactive | 54.3 µM (active) and 61.1 µM (active) and inactive | inactive | inactive | 
C=CS(=O)(=O)O | inactive | inactive |  | inactive | inactive | inactive | inactive | inactive | inactive | inactive | 
C=CC(=O)OCCCCCCCC | inactive | inactive |  | inactive |  | inactive | inactive | inactive | inactive | inactive | 
Nc1nc2ccccc2[nH]1 | inactive | inactive |  | inactive |  | inactive | inactive | inactive | inactive | inactive | 
CCC[C@H](N[C@@H](C)C(=O)N1[C@H](C(=O)O)C[C@@H]2CCCC[C@@H]21)C(=O)OCC | inactive | inactive |  | inactive | inactive | inactive | inactive | inactive | inactive |  | 
CCCCCC(=O)O[C@]1(C(C)=O)CC[C@H]2[C@@H]3CCC4=CC(=O)CC[C@]4(C)[C@H]3CC[C@@]21C | inactive | 43 µM (active) |  | 48.2 µM (active) | inactive | inactive | inactive | 68.1 µM (active) and inactive | inactive |  | 
